# Tests used:
# [1] = target: Sphingosine kinase 1 (Homo sapiens) (UniProt Q9NYA1); conditions: at 1 µM;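 note: mean SPHK1 inhibition value reported from the GSK PKIS kinase panel screen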
# [2] = target: T1, Sphingosine kinase 2 (Homo sapiens) (UniProt Q9NRA0); conditions: at 0.1 µM
# T1 sequence (whole entry): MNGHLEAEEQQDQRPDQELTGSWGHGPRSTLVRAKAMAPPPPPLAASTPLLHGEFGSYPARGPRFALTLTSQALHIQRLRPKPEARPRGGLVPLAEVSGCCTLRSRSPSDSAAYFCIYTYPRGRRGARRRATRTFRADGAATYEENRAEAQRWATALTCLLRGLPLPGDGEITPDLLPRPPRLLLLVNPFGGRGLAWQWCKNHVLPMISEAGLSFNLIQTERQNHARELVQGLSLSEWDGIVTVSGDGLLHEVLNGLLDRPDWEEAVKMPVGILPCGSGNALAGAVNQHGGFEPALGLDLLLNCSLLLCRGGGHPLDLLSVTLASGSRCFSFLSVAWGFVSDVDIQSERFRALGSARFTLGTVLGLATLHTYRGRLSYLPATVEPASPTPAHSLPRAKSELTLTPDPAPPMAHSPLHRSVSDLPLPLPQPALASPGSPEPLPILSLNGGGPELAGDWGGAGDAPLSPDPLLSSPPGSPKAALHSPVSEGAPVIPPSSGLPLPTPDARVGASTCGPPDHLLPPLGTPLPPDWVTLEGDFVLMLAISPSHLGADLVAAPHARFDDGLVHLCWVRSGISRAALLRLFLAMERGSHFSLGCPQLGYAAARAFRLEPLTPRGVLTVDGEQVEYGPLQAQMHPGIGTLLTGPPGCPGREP
# [3] = target: T1, Sphingosine kinase 2 (Homo sapiens); conditions: at 1 µM
# [4] = target: Casein kinase II subunit alpha (Homo sapiens) (UniProt P68400); conditions: at 0.1 µM
# [5] = target: Casein kinase II subunit alpha (Homo sapiens) (UniProt P68400); conditions: at 1 µM
# [6] = target: T2, Inhibitor of nuclear factor kappa-B kinase subunit alpha (Homo sapiens) (UniProt O15111); conditions: at 0.1 µM
# T2 sequence (whole entry): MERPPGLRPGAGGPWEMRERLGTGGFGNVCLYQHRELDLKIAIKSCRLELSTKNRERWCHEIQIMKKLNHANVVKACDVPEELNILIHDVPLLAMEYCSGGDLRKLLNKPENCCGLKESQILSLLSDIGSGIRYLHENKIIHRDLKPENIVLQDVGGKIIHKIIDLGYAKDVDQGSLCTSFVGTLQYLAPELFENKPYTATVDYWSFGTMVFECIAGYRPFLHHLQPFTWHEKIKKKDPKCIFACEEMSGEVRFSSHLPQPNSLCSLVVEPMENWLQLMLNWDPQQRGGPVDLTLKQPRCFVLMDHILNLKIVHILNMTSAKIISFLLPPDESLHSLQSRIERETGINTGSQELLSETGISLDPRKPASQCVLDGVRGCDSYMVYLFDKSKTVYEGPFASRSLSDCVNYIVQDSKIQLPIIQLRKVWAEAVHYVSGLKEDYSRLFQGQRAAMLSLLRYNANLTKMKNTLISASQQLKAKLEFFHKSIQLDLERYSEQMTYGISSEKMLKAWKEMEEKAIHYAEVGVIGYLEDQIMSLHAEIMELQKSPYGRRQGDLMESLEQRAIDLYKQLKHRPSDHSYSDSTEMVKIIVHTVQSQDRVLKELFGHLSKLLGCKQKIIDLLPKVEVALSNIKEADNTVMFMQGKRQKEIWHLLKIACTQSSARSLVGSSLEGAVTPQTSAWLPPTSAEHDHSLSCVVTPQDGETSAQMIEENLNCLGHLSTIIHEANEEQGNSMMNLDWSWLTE
# [7] = target: T2, Inhibitor of nuclear factor kappa-B kinase subunit alpha (Homo sapiens); conditions: at 1 µM
# [8] = target: T3, Inhibitor of nuclear factor kappa-B kinase subunit beta (Homo sapiens) (UniProt O14920); conditions: at 0.1 µM
# T3 sequence (whole entry): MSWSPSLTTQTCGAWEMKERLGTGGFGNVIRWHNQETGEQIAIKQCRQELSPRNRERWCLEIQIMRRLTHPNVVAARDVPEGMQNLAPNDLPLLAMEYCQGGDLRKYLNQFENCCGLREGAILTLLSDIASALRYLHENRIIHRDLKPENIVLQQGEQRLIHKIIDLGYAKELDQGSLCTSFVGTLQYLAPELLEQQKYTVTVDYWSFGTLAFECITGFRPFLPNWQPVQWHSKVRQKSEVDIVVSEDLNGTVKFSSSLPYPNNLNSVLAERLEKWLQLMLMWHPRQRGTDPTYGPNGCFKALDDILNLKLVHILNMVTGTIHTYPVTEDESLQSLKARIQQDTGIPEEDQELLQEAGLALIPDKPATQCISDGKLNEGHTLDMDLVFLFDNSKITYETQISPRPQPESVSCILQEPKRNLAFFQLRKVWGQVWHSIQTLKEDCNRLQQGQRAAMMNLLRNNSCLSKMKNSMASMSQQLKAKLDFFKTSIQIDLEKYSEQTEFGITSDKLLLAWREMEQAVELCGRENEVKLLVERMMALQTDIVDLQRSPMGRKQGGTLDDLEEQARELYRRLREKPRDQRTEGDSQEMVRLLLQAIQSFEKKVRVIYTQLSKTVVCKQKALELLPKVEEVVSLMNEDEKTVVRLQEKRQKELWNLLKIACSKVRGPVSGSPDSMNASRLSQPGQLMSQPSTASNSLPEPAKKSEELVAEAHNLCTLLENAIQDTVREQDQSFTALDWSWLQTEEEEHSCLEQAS
# [9] = target: T3, Inhibitor of nuclear factor kappa-B kinase subunit beta (Homo sapiens); conditions: at 1 µM
# [10] = target: T4, Inhibitor of nuclear factor kappa-B kinase subunit epsilon (Homo sapiens) (UniProt Q14164); conditions: at 0.1 µM
# T4 sequence (whole entry): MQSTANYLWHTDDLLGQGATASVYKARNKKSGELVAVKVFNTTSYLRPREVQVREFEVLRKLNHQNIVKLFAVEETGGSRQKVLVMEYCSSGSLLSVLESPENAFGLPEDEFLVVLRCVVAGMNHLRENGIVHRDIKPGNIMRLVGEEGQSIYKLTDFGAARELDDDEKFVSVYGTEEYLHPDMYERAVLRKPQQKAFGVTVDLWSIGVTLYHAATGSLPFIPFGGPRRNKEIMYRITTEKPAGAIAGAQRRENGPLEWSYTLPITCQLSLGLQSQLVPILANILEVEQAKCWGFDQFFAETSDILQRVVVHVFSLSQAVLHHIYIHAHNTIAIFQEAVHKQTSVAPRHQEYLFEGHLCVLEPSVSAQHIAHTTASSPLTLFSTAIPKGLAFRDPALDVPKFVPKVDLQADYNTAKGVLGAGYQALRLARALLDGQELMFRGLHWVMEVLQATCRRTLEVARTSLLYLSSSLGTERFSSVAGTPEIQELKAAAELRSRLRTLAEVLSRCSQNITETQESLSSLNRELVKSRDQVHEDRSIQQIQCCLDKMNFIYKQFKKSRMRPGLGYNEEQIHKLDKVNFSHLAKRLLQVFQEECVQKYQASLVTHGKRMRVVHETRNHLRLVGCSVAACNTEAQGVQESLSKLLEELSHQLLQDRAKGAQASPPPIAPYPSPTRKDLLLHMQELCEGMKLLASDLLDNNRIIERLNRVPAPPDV
# [11] = target: T4, Inhibitor of nuclear factor kappa-B kinase subunit epsilon (Homo sapiens); conditions: at 1 µM
# [12] = target: T5, Serine/threonine-protein kinase Nek1 (Homo sapiens) (UniProt Q96PY6); conditions: at 0.1 µM
# T5 sequence (whole entry): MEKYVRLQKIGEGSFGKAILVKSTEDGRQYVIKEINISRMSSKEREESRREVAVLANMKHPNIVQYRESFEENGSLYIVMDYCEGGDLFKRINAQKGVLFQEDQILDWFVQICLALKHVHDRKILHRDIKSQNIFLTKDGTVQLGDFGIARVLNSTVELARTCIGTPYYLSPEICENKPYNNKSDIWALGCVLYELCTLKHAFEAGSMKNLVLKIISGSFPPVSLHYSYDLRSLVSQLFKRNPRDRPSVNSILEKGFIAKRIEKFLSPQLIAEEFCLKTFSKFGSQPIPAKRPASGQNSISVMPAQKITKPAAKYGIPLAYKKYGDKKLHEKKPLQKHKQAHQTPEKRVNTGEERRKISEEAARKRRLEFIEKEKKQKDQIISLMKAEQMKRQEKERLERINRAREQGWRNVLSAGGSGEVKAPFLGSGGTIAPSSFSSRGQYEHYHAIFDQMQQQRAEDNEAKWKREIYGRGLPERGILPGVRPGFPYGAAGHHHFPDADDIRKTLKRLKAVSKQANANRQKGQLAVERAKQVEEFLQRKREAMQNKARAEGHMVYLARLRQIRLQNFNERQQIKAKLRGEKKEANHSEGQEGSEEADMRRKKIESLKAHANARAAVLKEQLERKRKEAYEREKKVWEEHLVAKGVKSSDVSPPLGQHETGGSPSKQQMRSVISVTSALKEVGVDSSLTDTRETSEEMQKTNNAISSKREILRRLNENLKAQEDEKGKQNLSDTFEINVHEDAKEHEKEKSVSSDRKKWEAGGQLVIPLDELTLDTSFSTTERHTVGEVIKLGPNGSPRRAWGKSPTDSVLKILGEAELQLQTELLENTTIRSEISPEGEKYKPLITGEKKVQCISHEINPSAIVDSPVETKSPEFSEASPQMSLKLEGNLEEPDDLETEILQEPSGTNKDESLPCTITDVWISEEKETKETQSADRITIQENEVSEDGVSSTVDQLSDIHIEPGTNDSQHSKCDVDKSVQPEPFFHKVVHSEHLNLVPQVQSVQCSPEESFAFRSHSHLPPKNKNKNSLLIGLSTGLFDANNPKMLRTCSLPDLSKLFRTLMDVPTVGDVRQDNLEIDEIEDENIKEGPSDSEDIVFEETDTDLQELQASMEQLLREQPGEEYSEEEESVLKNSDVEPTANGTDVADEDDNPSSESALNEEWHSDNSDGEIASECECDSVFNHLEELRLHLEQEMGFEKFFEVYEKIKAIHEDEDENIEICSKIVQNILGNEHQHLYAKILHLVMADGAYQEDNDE
# [13] = target: T5, Serine/threonine-protein kinase Nek1 (Homo sapiens); conditions: at 1 µM
# [14] = target: T6, Serine/threonine-protein kinase Nek2 (Homo sapiens) (UniProt P51955); conditions: at 0.1 µM
# T6 sequence (whole entry): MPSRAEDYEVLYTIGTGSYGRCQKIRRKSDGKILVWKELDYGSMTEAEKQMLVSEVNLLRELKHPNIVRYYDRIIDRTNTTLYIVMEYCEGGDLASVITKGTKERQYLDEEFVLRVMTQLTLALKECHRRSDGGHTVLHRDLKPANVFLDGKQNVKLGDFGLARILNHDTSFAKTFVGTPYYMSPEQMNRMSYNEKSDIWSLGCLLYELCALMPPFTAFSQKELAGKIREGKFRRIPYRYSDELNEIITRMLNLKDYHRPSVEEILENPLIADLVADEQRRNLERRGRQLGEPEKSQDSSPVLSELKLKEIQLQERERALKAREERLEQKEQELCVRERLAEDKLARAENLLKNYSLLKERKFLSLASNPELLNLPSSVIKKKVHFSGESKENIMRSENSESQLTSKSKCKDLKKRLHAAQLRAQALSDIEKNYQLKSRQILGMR
# [15] = target: T6, Serine/threonine-protein kinase Nek2 (Homo sapiens); conditions: at 1 µM
# [16] = target: Serine/threonine-protein kinase Nek6 (Homo sapiens) (UniProt Q9HC98); conditions: at 0.1 µM
# [17] = target: Serine/threonine-protein kinase Nek6 (Homo sapiens) (UniProt Q9HC98); conditions: at 1 µM
# [18] = target: Serine/threonine-protein kinase Nek7 (Homo sapiens) (UniProt Q8TDX7); conditions: at 0.1 µM
# [19] = target: Serine/threonine-protein kinase Nek7 (Homo sapiens) (UniProt Q8TDX7); conditions: at 1 µM
# [20] = target: T7, Serine/threonine-protein kinase Nek9 (Homo sapiens) (UniProt Q8TD19); conditions: at 0.1 µM;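 note: reported value is the mean percent inhibition of NEK9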
# T7 sequence (whole entry): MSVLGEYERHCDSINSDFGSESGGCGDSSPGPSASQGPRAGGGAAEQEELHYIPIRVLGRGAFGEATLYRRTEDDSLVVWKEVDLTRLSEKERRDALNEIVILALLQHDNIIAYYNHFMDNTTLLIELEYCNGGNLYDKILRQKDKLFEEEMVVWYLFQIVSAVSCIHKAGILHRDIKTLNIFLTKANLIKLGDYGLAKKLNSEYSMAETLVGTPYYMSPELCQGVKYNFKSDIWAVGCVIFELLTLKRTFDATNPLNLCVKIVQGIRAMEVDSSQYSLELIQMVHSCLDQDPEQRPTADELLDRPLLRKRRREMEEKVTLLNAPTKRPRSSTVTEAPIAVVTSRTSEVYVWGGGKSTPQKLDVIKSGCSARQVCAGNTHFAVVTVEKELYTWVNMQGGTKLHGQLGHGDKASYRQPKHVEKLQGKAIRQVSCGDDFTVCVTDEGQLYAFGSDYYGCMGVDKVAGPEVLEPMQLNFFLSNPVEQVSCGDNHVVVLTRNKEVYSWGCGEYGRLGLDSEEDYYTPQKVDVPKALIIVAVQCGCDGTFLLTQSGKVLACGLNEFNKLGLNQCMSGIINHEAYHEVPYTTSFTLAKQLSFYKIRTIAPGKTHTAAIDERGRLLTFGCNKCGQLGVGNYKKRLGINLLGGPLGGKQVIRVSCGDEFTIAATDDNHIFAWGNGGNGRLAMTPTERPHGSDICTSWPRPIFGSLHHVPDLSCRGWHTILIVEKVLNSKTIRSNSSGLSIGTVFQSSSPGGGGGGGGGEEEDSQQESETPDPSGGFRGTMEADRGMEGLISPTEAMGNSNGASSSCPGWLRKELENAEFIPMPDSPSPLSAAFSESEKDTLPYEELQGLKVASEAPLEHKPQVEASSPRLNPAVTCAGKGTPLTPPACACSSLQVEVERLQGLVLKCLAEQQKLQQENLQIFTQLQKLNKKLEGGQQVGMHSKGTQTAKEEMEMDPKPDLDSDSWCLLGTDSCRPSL
# Chain of Serine/threonine-protein kinase Nek7 (Homo sapiens) (Q8TDX7 whole entry, looked up): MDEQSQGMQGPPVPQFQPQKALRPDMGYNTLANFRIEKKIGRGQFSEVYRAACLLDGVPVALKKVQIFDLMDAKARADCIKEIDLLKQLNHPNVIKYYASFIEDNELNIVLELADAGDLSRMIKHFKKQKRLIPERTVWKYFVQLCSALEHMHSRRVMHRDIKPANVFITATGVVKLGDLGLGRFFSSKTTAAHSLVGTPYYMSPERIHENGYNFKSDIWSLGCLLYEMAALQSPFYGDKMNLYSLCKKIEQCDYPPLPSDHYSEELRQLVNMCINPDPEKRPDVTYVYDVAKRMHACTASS
# Chain of Casein kinase II subunit alpha (Homo sapiens) (P68400 whole entry, looked up): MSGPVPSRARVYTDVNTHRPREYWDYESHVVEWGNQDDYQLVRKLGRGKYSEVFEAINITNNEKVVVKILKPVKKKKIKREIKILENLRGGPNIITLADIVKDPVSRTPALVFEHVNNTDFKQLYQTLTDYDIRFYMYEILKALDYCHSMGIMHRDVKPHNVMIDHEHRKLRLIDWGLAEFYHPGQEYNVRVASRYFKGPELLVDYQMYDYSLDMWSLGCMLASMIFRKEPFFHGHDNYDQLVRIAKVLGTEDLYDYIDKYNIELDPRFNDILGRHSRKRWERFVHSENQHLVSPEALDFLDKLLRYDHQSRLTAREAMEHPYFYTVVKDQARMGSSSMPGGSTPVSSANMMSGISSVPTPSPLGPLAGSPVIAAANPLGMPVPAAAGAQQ
# Chain of Serine/threonine-protein kinase Nek6 (Homo sapiens) (Q9HC98 whole entry): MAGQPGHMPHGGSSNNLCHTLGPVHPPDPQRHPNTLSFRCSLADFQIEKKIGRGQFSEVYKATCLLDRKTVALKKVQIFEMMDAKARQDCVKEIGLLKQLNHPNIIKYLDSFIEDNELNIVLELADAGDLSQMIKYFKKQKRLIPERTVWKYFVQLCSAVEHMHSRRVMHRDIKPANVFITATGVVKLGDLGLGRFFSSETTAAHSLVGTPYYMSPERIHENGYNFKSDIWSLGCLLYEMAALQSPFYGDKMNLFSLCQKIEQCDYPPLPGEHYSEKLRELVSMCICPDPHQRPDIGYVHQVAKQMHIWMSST
# Chain of Sphingosine kinase 1 (Homo sapiens) (Q9NYA1 whole entry): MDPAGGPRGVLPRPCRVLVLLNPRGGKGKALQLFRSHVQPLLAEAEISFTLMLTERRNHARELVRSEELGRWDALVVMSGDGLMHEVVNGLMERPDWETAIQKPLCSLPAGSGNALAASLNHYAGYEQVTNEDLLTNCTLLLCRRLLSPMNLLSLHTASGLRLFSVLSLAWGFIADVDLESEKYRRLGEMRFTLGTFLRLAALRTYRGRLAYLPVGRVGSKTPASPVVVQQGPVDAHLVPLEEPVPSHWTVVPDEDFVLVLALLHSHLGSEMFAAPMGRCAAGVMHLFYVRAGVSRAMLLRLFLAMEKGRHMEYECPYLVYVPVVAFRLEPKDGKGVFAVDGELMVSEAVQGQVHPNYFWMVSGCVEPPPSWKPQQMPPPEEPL
Structure (SMILES),inhibition [1] [%],inhibition [2] [%],inhibition [3] [%],inhibition [4] [%],inhibition [5] [%],inhibition [6] [%],inhibition [7] [%],inhibition [8] [%],inhibition [9] [%],inhibition [10] [%],inhibition [11] [%],inhibition [12] [%],inhibition [13] [%],inhibition [14] [%],inhibition [15] [%],inhibition [16] [%],inhibition [17] [%],inhibition [18] [%],inhibition [19] [%],inhibition [20] [%]
O=C1NC(=O)C(N2CCc3ccccc32)=C1c1ccc(Cl)cc1,2.74,0.69,0.87,1.59,-1.39,5.45,4.39,5.07,4.89,3.79,3.58,3.18,2.69,6.49,7.76,-0.04,-0.02,6.9,4.24,5.67
CN1CCC(C(=O)Nc2n[nH]c3nnc(-c4ccccc4)cc23)CC1,-3.46,-0.94,-2.16,6.73,12.2,6.86,1.13,11.4,12.4,7.37,6.54,2.01,4.86,5.31,4.22,2.59,0.5,5.74,4.97,12.7
